This passage reports inhibition results from PubChem BioAssay AID720531 (The Scripps Research Institute Molecular Screening Center, 2013).

The inhibition is the share of the control response that was lost under treatment.

The campaign covered roughly 1,000 compounds. About 270 (27%) were called active. Rule as the data show it: active = inhibition above about 14%; inactive = the rest. The list is a sample of the results.

The target in the test is Methyl-CpG-binding domain protein 2 (Homo sapiens) (UniProt Q9UBB5). Put plainly: MBD2-DBD methyl-oligonucleotide interaction blockers – biochemical, TR-FRET, DNA-binding domain, human, confirmation (AID 720531). The conditions noted are these: TR-FRET MBD2-DBD binding to methylated oligonucleotide; at 4.4 µM; active compounds read high.
Chain of Methyl-CpG-binding domain protein 2 (Homo sapiens) (Q9UBB5 whole entry, looked up, the tested form may be a part): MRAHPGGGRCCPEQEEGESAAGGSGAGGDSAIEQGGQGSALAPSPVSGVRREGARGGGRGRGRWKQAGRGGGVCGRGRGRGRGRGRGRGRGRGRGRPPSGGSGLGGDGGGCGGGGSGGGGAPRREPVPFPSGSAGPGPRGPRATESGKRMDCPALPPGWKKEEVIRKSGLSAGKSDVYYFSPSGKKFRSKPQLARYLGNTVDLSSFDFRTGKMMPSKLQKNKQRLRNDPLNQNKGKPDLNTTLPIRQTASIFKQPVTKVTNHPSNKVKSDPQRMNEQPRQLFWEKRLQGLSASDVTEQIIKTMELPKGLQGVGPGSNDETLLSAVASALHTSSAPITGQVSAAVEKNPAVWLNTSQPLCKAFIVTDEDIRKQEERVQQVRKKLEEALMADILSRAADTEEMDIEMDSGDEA
In the case of `Cc1cc(/C=C2/C(=O)NC(=O)N(Cc3ccco3)C2=O)c(C)n1-c1ccc(C(=O)O)cc1`, the inhibition is 3.26% (inactive).

As to `O=C1NC(=O)N(Cc2ccco2)C(=O)/C1=C\c1ccc(-c2ccc(F)cc2)o1`, the inhibition was 4.49% (inactive).

In the case of `COc1ccc(N2C(=O)/C(=C/c3ccco3)C(=O)NC2=S)cc1`, the inhibition was 88.4% (active).
